Sampled rows, rich in hits. Any-hit rate of the full collection: about 21%.
SARS PLP yeast = qHTS of Yeast-based Assay for SARS-CoV PLP; Potency, µM (highest dose often 32.9 µM), for the others: at the top dose activity, positive = growth rescue, actives largely listed as activators; AID 485353, 2010; S. cerevisiae expressing SARS-CoV PLpro, growth rescue; 330,000 compounds, 0.19% hits; also: potency is read from the fitted curve at half-maximal effect; 0% is about no effect; nearly all actives have a fitted effect of over 55% in size
Pf growth 48h = Primary qHTS for delayed death inhibitors of the malarial parasite plastid, 48 hour incubation. P. falciparum luciferase growth in erythrocytes, 48 h. Potency, µM (highest dose often 28.7 µM), for the others: top-dose activity change, negative = inhibition, hits mostly inhibitors. 310,000 compounds, 5.9% hits. AID 504832, 2011; active = well fitted inhibition curve with a large enough effect; inconclusive = small, poorly fitted or top-dose-only effect, or another doubt; inactive = no such curve, though single readings can be large or run the other way; also: potency is read from the fitted curve at half-maximal effect; % is scaled to controls: 0 for no effect and ±100 for the full control effect
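Firefly luciferase activity from engineered P. falciparum reports growth; inhibitors lower the luminescent signal. Cultures contained 2% hematocrit erythrocytes at 0.1% final parasitemia.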
Shiga toxin inh = A qHTS for Small Molecule Inhibitors of Shiga Toxin. Vero cells, Shiga toxin protein synthesis inhibition reporter. inhibition, % at 38.7 µM. 290,000 compounds, 9.2% hits; in the data active = inhibition mostly above about 28%, no sharp cut-off; inactive = mostly below about 43%; also: 0% is about no effect
NS1 function inh = qHTS Assay for Inhibitors of Influenza NS1 Protein Function; AID 2326, 2010; 270,000 compounds, 0.4% hits; Potency, µM (top dose mostly 46.1 µM), inactives show at the top dose activity, positive = more growth; also: potency is read from the fitted curve at half-maximal effect; actives are rising curves; nearly all actives have a fitted effect of over 50% in size
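OD600 was taken as the measure of yeast growth restored by compound in an NS1-expressing S. cerevisiae strain. Cells had been washed out of glucose medium and diluted 1:100 into galactose -URA medium, pH 6.0.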
CHX counter = Cycloheximide Counterscreen for Small Molecule Inhibitors of Shiga Toxin. cell reporter, cycloheximide protein synthesis inhibition counterscreen. max response, %. 300,000 compounds, 12% hits; in the data active = max response mostly above about 13%, no sharp cut-off; inactive = mostly below about 14%; also: read at 38.3 µM for the half of the compounds with a filed dose; 0% is about no effect
Pf growth 96h = Primary qHTS for delayed death inhibitors of the malarial parasite plastid, 96 hour incubation. AID 504834, 2011. P. falciparum luciferase reporter growth, 96 h. 320,000 compounds, 6.9% hits. Potency, µM (top dose mostly 28.7 µM), without a hit: top-dose activity change, negative = inhibition, actives largely listed as inhibitors; active = well fitted inhibition curve with a large enough effect; inconclusive = small, poorly fitted or top-dose-only effect, or another doubt; inactive = no such curve, though single readings can be large or run the other way; also: potency is read from the fitted curve at half-maximal effect; % is scaled to controls: 0 for no effect and ±100 for the full control effect
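Readout is luminescence from an integrated firefly luciferase in P. falciparum. Red cells, 2% hematocrit and 0.05% parasitemia final, were cultured with compound through two parasite generations (96 hours) at 37 C, 5% CO2.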
Flu NS1 inh = Assay for Inhibitors of Influenza NS1 Protein Function: Hit Validation; influenza NS1 function cell assay, 15-point titration; activity change, negative = inhibition, % at 32.9 µM; shares compounds with NS1 function inh; 1,400 tested, under 10 active; also: 0% is about no effect
Flu PR8 replic = Assay for Inhibitors of Influenza NS1 Protein Function: Influenza virus replication assay in MDCK cells infected with virus A/PR/8/34. MDCK infected influenza A/PR/8/34, virus titer TCID50; stronger effect = lower value. 95 compounds, 30% hits. virus titer (log TCID50), log10 TCID50 at 5 µM. shares compounds with NS1 function inh; call rule not given here
Starred values were filed as active, the others as inactive; ? = inconclusive; . = no result shown; ! = not confirmed by another sample; [ ] = another dose, or the depositor's remark. Unless noted, calls follow the shape of the full dose curve.

SMILES | SARS PLP yeast | Pf growth 48h | Shiga toxin inh | NS1 function inh | CHX counter | Pf growth 96h | Flu NS1 inh | others
Cn1nccc1NS(=O)(=O)c1ccc(NC(=O)C(F)(F)F)cc1 | 0% | 2% | -2 | 4% | -1 | -2% | .
COc1ccc(S(=O)(=O)N2CCN(C(=O)C3CC3)CC2)cc1 | 9% | -9% | -6 | ? | 2 | ? | -2
CCc1ccccc1NC(=O)N1CCCC(CCC(=O)N(C)CCc2ccccn2)C1 (stereo not drawn) | -1% | -10% | -3 | 0% | -1 | ? | .
CC1CC(C)CN(c2ccc(C(=O)NCc3ccc4c(c3)OCO4)cc2[N+](=O)[O-])C1 (stereo not drawn) | 12% | -24% | 2 | 10µM* | 1 | -25% | -17
COc1ccc(CCNC(=O)c2ccccc2OCc2c(C)noc2C)cc1 | -1% | ? | . | . | . | ? | .
O=C(/C=C1\NC2(CCCC2)Cc2ccccc21)C(=O)N/N=C/c1ccc(O)c(O)c1 | -20% | ? | -38 | 18µM* | 12 | ? | -17
Cn1c(SCC(=O)Nc2ccc(Br)cn2)nnc1C1CC1 | 0% | -12% | 19 | 4% | 2 | -4% | .
Cc1cc(NCCCn2ccnc2)n2ncc(-c3ccccc3)c2n1 | -9% | -67% | 18 | -5% | 9 | -99% | .
O=S(=O)(N/N=C/c1ccc2c(c1)OCCO2)c1ccccc1 | 2% | 0% | 60 | ? | 20* | 45% | 3
Cc1ccc2oc(=O)n(Cc3ccccc3)c2c1 | -3% | -3% | 2 | -19% | 12 | ? | .
CN1CCN(/N=C/c2nc(-c3ccccc3Cl)n3ccccc23)CC1 | 1% | ? | -12 | 15% | -2 | ? | .
Cc1cc(Cl)ccc1C(=O)C1CCCN(C(=O)CN2CCOC2=O)C1 (stereo not drawn) | -6% | 5% | -3 | 0% | -2 | 16% | .
CN(Cc1ccccc1)C(=S)Nc1ccc2nc3n(c(=O)c2c1)CCCCC3 | 6% | ? | -13 | 2% | 1 | 14% | .
C/C(=N\NC(=O)c1cc(C2CC2)nc2ccccc12)c1ccc(O)cc1O | ? | ? | -10 | -16% | -8 | -2% | .
O=C(COc1ccc(Cl)cc1Cl)NC(=S)N1CCCc2ccccc21 | 13% | . | 67* | 10µM* | 43* | -5% | ?
O=C(COc1ccc(S(=O)(=O)N2CCCC2)cc1)NCc1ccco1 | 6% | . | -10 | -2% | -2 | -24% | .
CC1CCN(S(=O)(=O)c2cc3c4c(c2)CCN4C(=O)CC3)CC1 | 3% | ? | . | . | . | ? | .
CCC(=O)N(CCc1ccccc1C)Cc1cc2ccc(C)cc2[nH]c1=O | -1% | -9% | -4 | ? | 0 | 0% | .
O=C(O)c1c(-n2cccc2)sc2c1CCCC2 | 0% | 24% | 13 | -1% | -5 | -9% | .
O=c1oc(-c2ccc([N+](=O)[O-])cc2)nc2ccc(O)cc12 | -1% | 21%[5.75 µM] | 3 | . | 17 | 22% | .
Cc1ccc(CNS(=O)(=O)c2c(C(=O)N3CCCCCC3)c(C)n(C)c2C)cc1 | -11% | -11% | -9 | -1% | -8 | 4% | .
CC(C)(C)N(Cc1ccccc1)C(=O)CCc1ccccc1 | -1% | ? | 24 | ? | -3 | 13µM* | -33
Cc1noc(C)c1C(=O)Nc1ccc(Cl)cc1C(F)(F)F | -13% | ? | 2 | 4% | -4 | . | .
CC(Oc1ccccc1F)C(=O)NNC(=O)c1cccc(S(=O)(=O)N2CCN(C)CC2)c1 (stereo not drawn) | 4% | -17% | . | . | . | ? | .
CC(C)(C)NC(=O)c1ccccc1-c1nc2ccccc2s1 | 2% | ? | 21 | ? | -2 | ? | 16 | Flu PR8 replic=8.5
SMILES | SARS PLP yeast | Pf growth 48h | Shiga toxin inh | NS1 function inh | CHX counter | Pf growth 96h | Flu NS1 inh | others
Cc1ccc(-n2c3c(cc(C(=O)NCc4ccco4)c2=O)C(=O)CC(C)(C)C3)cc1 | -4% | ? | 12 | 1.1µM* | 7 | 0.47µM* | -8
CN(C)c1ccc(CNc2ncnc3sccc23)cc1 | -12% | -9% | 14 | -24% | 2 | 31% | .
C=CCSc1n[nH]c(-c2cccs2)n1 | -1% | 88% | 56 | -11% | 9 | 29% | .
Cn1cc([N+](=O)[O-])c(C(=O)n2cccn2)n1 | 1% | 26% | 3 | ? | 0 | -3% | 0
CC1=C(C(=O)OC(C)C)C(c2cccc([N+](=O)[O-])c2)n2c(cc(=O)[nH]c2=S)N1 (stereo not drawn) | 2% | 12% | 11 | 11µM* | 0 | -1% | 36
Oc1ccc(/C=N/n2cc(-c3ccccc3)[nH]c2=S)cc1 | 0% | ? | 13 | . | 10 | ? | .
COc1cccc(CNC(=O)CS(=O)(=O)Cc2nc(-c3ccc(C)cc3)oc2C)c1OC | 15% | -22% | 1 | 10% | 4 | ? | .
Cc1nc2c(ncn2-c2ccccc2)c(=O)n1NC(=O)CN1CCN(C)CC1 | 1% | 44% | -23 | 3.5µM* | -4 | 2% | -22
O=C1NC(=O)C(c2ccccc2[N+](=O)[O-])=C1Nc1ccc(O)c(Cl)c1 | -4% | 21% | 10 | 35µM*! | 8 | ? | -13
Cc1ccc(-c2noc(C3CCCN(C(=O)c4ccccc4Br)C3)n2)o1 (stereo not drawn) | -2% | ? | 71* | ? | 28* | 1% | -10
COc1ccc(S(=O)(=O)N2CCC(N3CCCCC3)CC2)cc1 | 15% | 57% | -8 | 1.1µM* | 0 | 46% | 11
Cc1nn(-c2ccccc2)c2sc(-c3n[nH]c(=S)o3)cc12 | -36% | -20% | 1 | 2.5µM* | -1 | ? | ?

Screening results (PubChem)
